Sampled rows, rich in hits. Any-hit rate of the full collection: about 4.7%.
D1 ag: agonists of human D1 dopamine receptor | P21728 | HEK293 T-REx D1 cells, calcium flux, agonist mode | activation, % at 2 µM | 1% of 360,000 active
Target sequence (P21728 whole entry, looked up): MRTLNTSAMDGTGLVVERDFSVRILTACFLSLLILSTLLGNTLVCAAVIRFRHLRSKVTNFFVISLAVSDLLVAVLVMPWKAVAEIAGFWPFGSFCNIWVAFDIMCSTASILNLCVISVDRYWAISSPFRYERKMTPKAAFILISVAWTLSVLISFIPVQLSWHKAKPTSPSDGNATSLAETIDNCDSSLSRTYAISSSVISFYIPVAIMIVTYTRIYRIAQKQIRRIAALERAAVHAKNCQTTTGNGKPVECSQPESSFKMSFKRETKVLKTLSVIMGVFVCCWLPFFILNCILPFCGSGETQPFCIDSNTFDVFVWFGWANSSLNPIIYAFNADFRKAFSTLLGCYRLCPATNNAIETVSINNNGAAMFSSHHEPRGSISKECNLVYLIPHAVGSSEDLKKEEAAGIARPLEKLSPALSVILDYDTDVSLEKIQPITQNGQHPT
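Agonism was scored from calcium flux recorded over 180 s (1 read/s) after pintool compound addition, following a 10-cycle baseline. Cells were inducible force-coupled HEK293 TREx D1, plated overnight at 30 C and loaded with no-wash calcium dye.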
D1 antag: human D1 dopamine receptor antagonism. P21728. HEK293 TREx D1 cells, calcium flux, dopamine EC80; active compounds read low. activity change, negative = inhibition, % at 10 µM. 3.2% of 360,000 active; in the data active = activity change below about -30%
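Tetracycline-induced HEK293 T-REx cells with force-coupled D1 receptor were loaded with a no-wash calcium dye. Compound was added after a 10 s baseline and read kinetically for 180 s; EC80 dopamine was then added and calcium flux followed another 180 s.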
D1 PAM: enhances dopamine response at the human D1 receptor. P21728. HEK293 TREx D1 cells, calcium flux, dopamine EC20 potentiation. potentiation, % at 10 µM. 0.036% of 360,000 active. AID 504651; in the data active = potentiation above about 30%
TRHR ag: activates the human TRH receptor | 0.18% of 360,000 active | TRHR cells, calcium flux fluo-8, FDSS agonist mode | P34981 | activation, % at 2 µM
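Agonist-mode FDSS calcium read (Ex 480/Em 530, 1 s cycles) in 1536-well TRHR cells with fluo-8 dye, after 10-cycle baseline and 23 nL compound addition; TRH at EC20 (10 nM final) added afterwards for the enhancer phase.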
TRHR PAM: allosteric enhancers of human TRH receptor | enhancement, % at 2 µM | 0.66% of 360,000 active | P34981 | TRHR cells, fluo-8 calcium fluorescence, EC20 TRH enhancement | AID 493056; in the data active = enhancement above about 30%
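Enhancer read-out: after compound pinning and an initial kinetic agonist-mode read, an EC20 of TRH (10 nM final) was injected and fluo-8 calcium signal (Ex 480/Em 530) followed at 1 s/cycle for 100 cycles in TRHR-expressing cells.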
A number is an active result; n = inactive; x = no result shown; ! = a repeat was not active. Rule as the data show it, unless noted: active = activation above about 30%; inactive = the rest.

SMILES | D1 ag | D1 antag | D1 PAM | TRHR ag | TRHR PAM
CC(=O)NCCNC(=O)c1ccc2c(=O)n(CCc3ccccc3)c(=O)[nH]c2c1 | n | -66.8 | n | n | n
CC(C)CC(=O)NC(Nc1ccc([N+](=O)[O-])cc1)C(Cl)(Cl)Cl (stereo not given) | n | -40 | n | n | n
Nc1ccc2c(c1)Nc1ccccc1CC2 | n | -30.7 | n | n | n
CS(=O)(=O)N(CC(=O)N/N=C/c1cc([N+](=O)[O-])ccc1Cl)c1ccccc1 | n | n | n | n | n
CCOC(=O)c1ccc(NC(=O)CSc2ccc(-c3sc(C)nc3C)nn2)cc1 | n | -42 | n | n | n
O=C(NC(=S)NCc1nc2ccccc2[nH]1)c1ccccc1F | n | n | n | n | n
CC(C)(C)C1CCC(OCC(O)CN2CCN(c3ccccn3)CC2)CC1 (stereo not given) | n | n | n | n | n
COc1ccc(Cl)cc1NC(=O)CSc1nnc2[nH]c(=O)cc(-c3ccccc3)n12 | n | x | n | n | n
O=C(N/N=C/c1ccc(-c2ccccc2)o1)c1ccccc1O | n | -31.6 | n | n | n
CC(C)C[C@H](NC(=O)Nc1cccc(Cl)c1)C(=O)O | n | n | n | n | n
O=C(CSc1ncn[nH]1)Nc1cccc(S(=O)(=O)N2CCCCCC2)c1 | n | -35.7 | n | n | n
Cc1ccc(-c2cccc(C3CC=CC4C3C(=O)N(Cc3ccccc3)C4c3cc(C)ccc3F)c2)cc1 (stereo not given) | n | -66.5 | n | n | n
COc1ccc(NC(=O)C2CC(=O)N(CCc3ccc(F)cc3)C2)c(OC)c1 (stereo not given) | n | n | n | n | n
O=C(NCc1cccnc1)NC1(C(F)(F)F)Oc2ccccc2O1 | n | -42 | n | n | n
O=C(Nc1oc2ccccc2c(=O)c1-c1ccc(Br)cc1)c1ccco1 | n | n | n | n | n
Cc1cc(C)c2sc(NC(=O)C3=COCCO3)nc2c1 | n | -34.1 | n | n | n
CN(C(=O)COc1cc(C(F)(F)F)nn1C)c1ccccc1 | n | n | n | n | 35.3
COc1ccccc1NCc1ccc([N+](=O)[O-])s1 | n | n | n | n | n
CCOc1ccccc1NC(=O)C1CCN(S(=O)(=O)c2cc(Br)cc3c2N(C(C)=O)CC3)CC1 | n | n | n | n | n
CC(C)(C)C1CCc2c(sc(NC(=O)c3cccc(Cl)c3)c2C(N)=O)C1 (stereo not given) | n | n | n | n | n
COc1cccc(CN(C)C(=O)c2cc(S(=O)(=O)N3CCCCCC3)ccc2OC)c1 | n | n | n | n | n
COc1ccc(/C=C2\SC(=O)NC2=S)cc1OC | 32 | n | n | n | n
COc1ccc(S(=O)(=O)NCC(=O)NCc2cc(=O)n(C)c(=O)n2C)cc1C | n | n | n | n | n
CCC(=O)Nc1ccc(-c2nnc3c4ccccc4c(C)nn23)cc1 | n | -39 | n | n | n
Clc1ccc2oc(-c3ccccc3)nc2c1 | n | n | n | n | n
SMILES | D1 ag | D1 antag | D1 PAM | TRHR ag | TRHR PAM
CNC(=S)N1CCN(C(c2ccccc2)c2ccccc2)CC1 | n | n | n | n | n
COc1ccc(CCNC(=S)NC(=O)c2ccc(Br)cc2)cc1OC | n | n | n | n | n
Cc1ccc(NC(=O)Nc2ccc(F)c(Cl)c2)cc1 | n | x | n | n | n
O=C(Nc1cccc([N+](=O)[O-])c1)Nc1cccs1 | n | -35 | n | n | n
COc1ccc(N2CCN(C(=O)CCc3c[nH]c4ccccc34)CC2)cc1 | n | n | n | n | n
CCc1nc2cccnc2n1-c1ccc(CC(=O)Nc2cccc(C)c2C)cc1 | n | n | n | n | n
CC(=O)NC(NC(=S)Nc1ccc(N=Nc2ccccc2)cc1)C(Cl)(Cl)Cl (stereo not given) | n | -44.0 | n | n | n
O=C(COC(=O)c1cccc(S(=O)(=O)N2CCOCC2)c1)NCCc1ccccc1 | n | n | n | n | n
COc1ccc(CNC(=O)CN(C2CCCCC2)S(C)(=O)=O)cc1 | n | -32.4 | n | n | n
CCN(CC(=O)Nc1c(F)cccc1F)C(=O)Cc1ccc2c(c1)CCC2 | n | -34 | n | n | n
Cn1c(-c2ccc(Cl)cc2)cnc1NCc1cc2c(cc1[N+](=O)[O-])OCO2 | n | n | n | n | n
CC(=O)NC(c1cc(Cl)c2cccnc2c1O)C1CC1 (stereo not given) | n | -54.9 | n | n | n
Cn1c(-c2ccc(F)cc2)cnc1NCc1ccccc1 | n | n | n | n | n
CCCCOc1ccc(C(=O)Nc2ccc3c(c2)N(C(C)=O)CCC3)cc1 | n | n | n | n | n
COCCN(CCOC)Cc1c(O)ccc2c1O/C(=C\c1ccc(C)o1)C2=O | n | n | n | n | n
CS(=O)(=O)N(CC(=O)NCc1ccccc1)C1CCCCC1 | n | -61.4 | n | n | n
CN(C(=O)CSc1nc2ncccc2o1)c1ccc(F)cc1 | n | n | n | n | n
CCn1cc(Br)c(C(=O)Nc2ccccc2C(=O)OC)n1 | n | -36.4 | n | n | n
CCOc1ccc(NC(=O)CSc2nnnn2C2CCCC2)cc1 | 47.4 | n | x | n | n
COc1cc(NC(=O)CN2CCCN(Cc3cccc(F)c3)S2(=O)=O)cc(OC)c1 | n | n | n | n | n
CN(C)C(=O)CSc1nnc2sc3ccccc3n12 | n | n | n | n | n
Cc1cnc(C(=O)OCC(=O)c2ccc(C3CCCCC3)cc2)cn1 | n | -31.1 | n | n | n
N/C(=N\S(=O)(=O)c1cc(C(F)(F)F)cc(C(F)(F)F)c1)c1ccc(Cl)cc1 | n | -77 | n | n | n
COc1ccc2c(CC(=O)Nc3cccc(S(=O)(=O)N4CCOCC4)c3)coc2c1 | n | -87.4 | n | n | n
COc1ccc(/C=C/c2cc(C(=O)O)c3ccccc3n2)cc1 | n | -32.7 | n | n | n
SMILES | D1 ag | D1 antag | D1 PAM | TRHR ag | TRHR PAM
O=C(c1ccco1)N1CCN(S(=O)(=O)c2ccc3c(c2)CCN3C(=O)C2CC2)CC1 | n | -47 | n | n | n
CC(C)CC1NC(=O)N(CC(=O)Nc2ccc3c(c2)OCCO3)C1=O (stereo not given) | n | n | n | n | n
Cc1noc(C)c1S(=O)(=O)N1CCN(c2ccccc2Cl)CC1 | n | n | n | n | n
COCCCNC(=O)CS(=O)Cc1nc(-c2ccccc2C)oc1C (stereo not given) | n | -47.8 | n | n | n
O=C(CNC(=O)C1COc2ccccc2O1)N/N=C\c1ccc(Cl)cc1 (stereo not given) | n | -36 | n | n | n
CCc1ccc(NC(=O)C2=CC=CN3CCS(=O)(=O)N=C23)cc1 | n | n | n | n | n
CN(C)CCCNC(=S)Nc1ccc(-c2ccccc2)cc1 | 34 | n | n | n | n
OC(CN1CCCCC1)Cn1c2ccccc2c2cc(Br)ccc21 (stereo not given) | 45 | -63 | n | n | n

Bioassay records: PubChem, National Center for Advancing Translational Sciences (NCATS)
